Shown are actives, neighbours in structure and some others; about 28% of the full set was active somewhere.
CD11b adhes inh = blocks human CD11b/CD18 adhesion to fibrinogen; P05107+P11215; K562 CD11b/CD18 adhesion to fibrinogen, ATPlite luminescence; Mn2+ added to activate the integrin; inhibition, % at 10 µM; 93,000 compounds, 0.54% hits; AID 1497;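 active = primary inhibition of 50% or more at 10 µM, then 40% or more on retest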
Mac1 fbg enh = CD11b/CD18-fibrinogen binding enhancement; P05107+P11215; activation, % at 10 µM; K562 CD11b/CD18 adhesion to fibrinogen, ATPlite luminescence; 93,000 compounds, 0.07% hits;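 active = 10 µM primary screen giving 50% or more activity, confirmed by 40% or more on retest at that dose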
CYP2C9 act = activators of human CYP2C9; P11712; recombinant CYP2C9, luciferin-H conversion, luminescence; active compounds read high; factor 1 = untreated enzyme, 0 = blocked; activation factor at 5 µM; 96,000 compounds, 1.4% hits; AID 1024;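 active = activation factor of 2 or more for CYP2C9 at a 5 µM dose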;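 note: 0 = sulfaphenazole-blocked wells and 1 = vehicle-only wells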
CYP2C19 inhib = inhibitors of human CYP2C19 | P33261 | CYP2C19 Supersomes, luciferin-H EGE luminescence, 30 min | inhibition, % at 5 µM | 96,000 compounds, 21% hits;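 active = CYP2C19 inhibition above a set limit at 5 µM in the primary screen, cut at about 50% in these data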;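 note: plate controls were negative control wells for no effect and 2.5 mM tranylcypromine positive control for full effect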
Target sequence (P33261 whole entry, looked up): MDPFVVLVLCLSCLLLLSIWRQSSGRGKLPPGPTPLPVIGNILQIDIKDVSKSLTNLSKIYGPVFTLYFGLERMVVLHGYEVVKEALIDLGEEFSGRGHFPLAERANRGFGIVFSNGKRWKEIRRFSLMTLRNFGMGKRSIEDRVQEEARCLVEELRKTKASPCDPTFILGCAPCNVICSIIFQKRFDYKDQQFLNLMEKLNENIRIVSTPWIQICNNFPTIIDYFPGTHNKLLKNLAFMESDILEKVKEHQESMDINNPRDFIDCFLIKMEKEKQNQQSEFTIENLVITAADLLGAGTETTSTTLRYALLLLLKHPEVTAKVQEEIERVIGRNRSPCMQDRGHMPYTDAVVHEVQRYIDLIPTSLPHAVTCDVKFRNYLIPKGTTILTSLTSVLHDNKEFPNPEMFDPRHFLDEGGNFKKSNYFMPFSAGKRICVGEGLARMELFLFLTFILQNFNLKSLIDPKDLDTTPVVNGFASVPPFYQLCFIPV
CYP2C19 act = activators of human cytochrome P450 2C19; 96,000 tested, under 10 active; recombinant CYP2C19, luciferin-H EGE luminescence; active compounds read high; 0 = fully inhibited enzyme, 1 = untreated enzyme; P33261; activation factor at 5 µM;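 active = activation factor of at least 2 at 5 µM in the primary screen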;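 note: 0 = wells with 2.5 mM tranylcypromine and 1 = vehicle-only wells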
CYP2C9 inhib = human CYP2C9 inhibition. P11712. CYP2C9 Supersomes, luciferin-H conversion, luminescence. inhibition, % at 5 µM. 96,000 compounds, 20% hits. AID 777;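 active = blocking of liver enzyme CYP2C9 beyond about 50% at 5 µM, limit read from the data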
* = called active by the depositor; · = no result given.

SMILES	CD11b adhes inh	Mac1 fbg enh	CYP2C9 act	CYP2C19 inhib	CYP2C19 act	CYP2C9 inhib
CCNC(=O)N1c2ccc(OC)cc2C(C)=CC1(C)C	3	0	0.6	42	0.6	36
CCn1cc(/C=N/NS(=O)(=O)c2ccc(OC)cc2)c(C)n1	-29	2	0.3	87*	0.1	69*
COc1cccc(NC(=O)CCN2CCC(C(N)=O)CC2)c1	-7	-1	1.2	-4	1	-16
CCCCn1c(NS(=O)(=O)c2ccc(C)cc2)c(S(=O)(=O)c2ccccc2)c2nc3ccccc3nc21	101	-7	·	·	·	·
Cc1cccc(Nc2nc(NCc3ccco3)nc(N3CCOCC3)n2)c1	5	4	0.1	82*	0.2	92*
O=C(CSc1ncn[nH]1)Nc1ccc(S(=O)(=O)N2CCCC2)cc1	-40	-4	0.4	10	0.9	61*
CN1CCN(S(=O)(=O)c2ccc(Br)s2)CC1	-11	-1	1	9	0.9	4
CCOc1ccc(C2Oc3nc(SC)nnc3-c3ccccc3N2C(C)=O)cc1OC (configuration not stated)	14	4	0.8	2	1	15
OCCSc1nnc(Nc2ccccc2)s1	-29	-3	1	21	0.8	-4
CCCCNC(=O)COC(=O)c1ccc(Cl)c(S(=O)(=O)N2CCCC2)c1	1	-1	0.8	74*	0.3	25
CCc1nc(SCC(=O)c2ccc(C)c(C)c2)n[nH]1	-11	-1	2.3*	97*	0	-133
Cc1ccc(S(=O)(=O)N/N=C\c2cc([N+](=O)[O-])ccc2Cl)cc1	-27	-3	0.6	62*	0.4	37
Cc1cc(S(=O)(=O)Nc2ccc3ccccc3c2)c(C)s1	23	-4	0.4	93*	0.1	64*
CN(C)S(=O)(=O)N(CC(=O)Nc1ccccc1C(F)(F)F)c1ccccc1	13	-3	0.7	88*	0.1	33
O=C(CCNS(=O)(=O)c1ccc2c(c1)CCC(=O)N2)Nc1ccc2c(c1)OCCO2	2	-7	0.9	-13	1.1	11
O=C(CN(Cc1ccco1)S(=O)(=O)c1ccccc1)N/N=C/c1cccc(O)c1	-8	-2	0.7	16	0.8	30
Cn1c(Oc2ccccc2NCc2cc(Br)ccc2O)cc(=O)n(C)c1=O	·	·	0.1	76*	0.2	95*
O=C(Nc1ccc2c(c1)OCO2)C1CCCCN1S(=O)(=O)c1ccccc1 (configuration not stated)	-4	10	0.4	98*	0	64*
CCn1cc(C(=O)NC2CC3CCC2C3)c(=O)c2ccc(C)nc21 (configuration not stated)	-10	-5	1	13	0.9	2
CC(=O)c1ccc(NC2OC(C)C(O)C(O)C2O)cc1 (configuration not stated)	·	·	1.1	-4	1	-6
Cc1nc2c(c(=O)n1Cc1ccccc1Cl)c1nc3ccccc3nc1n2Cc1ccco1	7	56	0.5	4	1	52*
COc1ccc(C2C3=C(Nc4ncnn42)c2ccccc2CC3)cc1OC (configuration not stated)	-5	0	0.6	55*	0.4	36
Cc1ccc2c(c1)sc1nc(=O)n(-c3cccc(Cl)c3)c(=O)n12	-14	4	1	26	0.7	4
CC(C)[C@H](NC(=O)c1ccco1)C(=O)OCC(=O)N1CCc2ccccc21	8	-4	0.1	41	0.6	87*
CC(=O)Nc1cccc(OCC(=O)NS(=O)(=O)c2ccc(Cl)cc2)c1	-12	0	0.5	-5	1	46
SMILES	CD11b adhes inh	Mac1 fbg enh	CYP2C9 act	CYP2C19 inhib	CYP2C19 act	CYP2C9 inhib
CCCCC1CC1C(=O)Nc1ncc2c(n1)CC(C)(C)CC2=O (configuration not stated)	11	-4	0.8	14	0.9	19
O=C(NCc1ccco1)c1ccccc1NS(=O)(=O)c1cccs1	-12	3	0.3	81*	0.2	72*
CC(=O)CSc1nnc(-c2ccncc2)n1C	-12	1	0.9	42	0.6	8
COc1ccccc1-n1c(SCC(=O)Nc2cccc(C)c2)nc2c(c1=O)SCC2	-14	1	0.3	83*	0.2	74*
Cc1c(C(=O)NC2CCCCC2)oc2c1C(=O)CC(C)(C)C2	-28	14	0.8	16	0.8	20
CCOC(=O)c1ccccc1NC(=O)CN(c1ccccc1C)S(C)(=O)=O	-18	-3	0.2	96*	0	78*
O=S(=O)(NCc1ccco1)N1CCOCC1	-4	-3	0.9	7	0.9	6
CCc1ccc(-c2cc(C(=O)Nc3c(C)n(C)n(-c4ccccc4)c3=O)c3ccccc3n2)s1	24	-4	0.6	51*	0.5	41
CN(C)S(=O)(=O)c1cccc(C(=O)N2CCN(Cc3ccccc3)CC2)c1	-5	6	1	53*	0.5	4
Cc1ccc(NCc2nnc(SCC(=O)NCCc3ccccc3)n2C)cc1	-15	-2	0.8	24	0.8	19
O=C(O)CCn1c(SCc2ccccc2)nc2ccccc21	-9	0	0.9	3	1	8
CCc1ccc(NS(=O)(=O)c2ccc(OC)c(C)c2)cc1	17	2	0.2	78*	0.2	80*
N#CC(C#N)=C/C(C#N)=C(/N)N1CCN(c2ccc(Cl)cc2)CC1	·	·	0.9	26	0.7	10
CCCCC(=O)NC1=C(C(=O)OC)SCC1	-1	2	·	·	·	·
CCCC(=O)N=C1SC2CS(=O)(=O)CC2N1c1ccc(CC)cc1 (configuration not stated)	·	·	0.9	-3	1	10
CS(=O)(=O)N1CCCC(C(=O)NCc2ccc(F)cc2)C1 (configuration not stated)	-32	-1	1	1	1	0
Cn1nccc1C(=O)Nn1cnnc1	8	-2	1	-14	1.1	2
COCc1nnc(NC(=O)CCSc2ccccc2)s1	0	2	0.9	30	0.7	5
CC1CCN(c2nnc(-c3cccs3)c3ccccc23)CC1	19	2	·	·	·	·
CC1(C)CC(NC(=O)c2coc(=O)c(Br)c2)CC(C)(C)N1	1	0	0.9	0	1	13
CC(C)NC(=O)c1ccc(COCC(F)(F)C(F)F)cc1	4	-1	1.2	84*	0.2	-23
O=C(NCCCCc1ccccc1)C12CN(Cc3ccccc3)CC1C(c1ccc([N+](=O)[O-])cc1)=NO2 (configuration not stated)	2	-2	0.4	78*	0.2	58*

Screening data: PubChem BioAssay, Sanford-Burnham Center for Chemical Genomics
